# Measured values taken from PubChem BioAssay (NCATS).
# Inconclusive results are not listed. A number with no mark means an inactive call. The source made the active and inactive calls. Calls come from the whole dose curve; tested in HEK293 reporter line.
# Test: qHTS for Inhibitors of the Functional Ribonucleoprotein Complex (vRNP) of Lassa (LASV) Arenavirus: LASV Primary Screen - GLuc reporter signal (AID 1347082); note: nearly all actives have a fitted effect of over 60% in size
# Conditions: LASV minigenome vRNP, Gaussia luciferase reporter; series mostly up to 57.5 µM; activity change, negative = inhibition: at the top concentration
# % is set by controls: 0 for no effect and ±100 for the full control effect; potency is the fitted concentration of half-maximal effect.
Structure (SMILES),"activity change, negative = inhibition",Potency
C=CC(C)(C)c1[nH]cnc1/C=C1\NC(=O)C(C(C)C)NC1=O (stereo not given),-32.3%,
O=C(O)C[C@H](O)C[C@H](O)C=Cc1c(C2CC2)nc2ccccc2c1-c1ccc(F)cc1,-26.6%,
COc1cc2c(ccc3c4cc(OC)c(OC)cc4c[n+](C)c23)cc1O,-14.4%,
COC(=O)c1ccc2c(c1)C(NC(C)=O)CCc1cc(OC)c(OC)c(OC)c1-2 (stereo not given),-29.9%,
O=C(/C=C/c1ccccc1)NCCc1ccccc1,-1.92%,
O=C(O)CCNc1cc(N2CCc3ccccc3CC2)nc(-c2ccccn2)n1,4.09%,
C[C@]12CC[C@H](O)C[C@H]1CC[C@@H]1C2CC[C@]2(C)[C@@H](C3=CC(=O)OC3)[C@@H](O)C[C@]12O (stereo not given in full),,6.31 µM (active)
Oc1ccc(C2CCN(c3ccnc4ccccc34)CC2)cc1O,,15.3 µM (active)
CCCCCC(=O)N[C@@H](c1ccccc1)[C@@H](O)C(=O)O[C@H]1C[C@@]2(O)[C@@H](OC(=O)c3ccccc3)C3[C@](C)(C(=O)[C@H](O)C(=C1C)C2(C)C)[C@@H](OC1OCC(O)C(O)C1O)C[C@H]1OC[C@@]31OC(C)=O (stereo not given in full),-11.4%,
C[C@H]([C@@H](O)[C@@H](O)[C@@H](C)C(C)(C)C)[C@H]1CC[C@H]2C3CC[C@H]4C[C@H](OS(=O)(=O)O)[C@@H](OS(=O)(=O)O)C[C@]4(C)[C@H]3CC[C@]12C (stereo not given in full),-10.7%,
CC[C@H]1OC(=O)[C@H](C)[C@@H](O[C@H]2C[C@@](C)(OC)[C@@H](O)[C@H](C)O2)[C@H](C)[C@@H](O[C@@H]2O[C@H](C)C[C@H](N(C)C)[C@@H]2O)[C@](C)(OC)C[C@@H](C)C(=O)[C@H](C)[C@@H](O)[C@]1(C)O,-5.45%,
CCCNC(=O)[C@H]1O[C@H]1C(=O)N[C@H](C(=O)N1CCC[C@@H]1C(=O)OC)C(C)CC (stereo not given in full),,27.3 µM (active)
O=C1NC(=O)C(=Cc2ccc3c(c2)OC(F)(F)O3)S1,-25%,
C/C=C(\C)C(=O)N[C@@H](c1ccccc1)[C@@H](O)C(=O)O[C@H]1C[C@@]2(O)[C@@H](OC(=O)c3ccccc3)C3[C@](C)(C(=O)[C@H](O)C(=C1C)C2(C)C)[C@@H](O)C[C@H]1OC[C@@]31OC(C)=O (stereo not given in full),-37.7%,
CON=C(C(=O)N[C@@H]1C(=O)N2C(C(=O)O)=C(CSC(=O)c3ccco3)CS[C@H]12)c1csc(N)n1,-3.53%,
CNCCCCc1cnc(C)c2[nH]c3ccccc3c12,-10.6%,
COc1cccc2c1C1COC3C4CC(C(=O)O)C(C(C2)N13)N4C (stereo not given),-31.8%,
CC(C)c1oc(=O)cc2c1[C@@H](O)[C@H]1OC(=O)[C@@]3(C)CC[C@@H](O)[C@@]2(C)C13 (stereo not given in full),,5.62 µM (active)
CC1=CC(C)CC(C)OC(=O)CC(c2ccc(O)cc2)NC(=O)C(Cc2c(Br)[nH]c3ccccc23)N(C)C(=O)C(C)NC(=O)C(C)C1 (stereo not given),-14.2%,
CNC(=O)Nc1ccc(Cl)c(Cl)c1,-32.1% [at 115 µM],

Structure (SMILES),"activity change, negative = inhibition",Potency
COc1cc([C@@H]2c3cc4c(cc3C[C@H]3COC(=O)[C@@H]32)OCO4)cc(OC)c1O,-3.99%,
CCCCCOC(=O)Nc1nc(=O)n([C@@H]2O[C@H](C)[C@@H](O)C2O)cc1F (stereo not given in full),-25.9%,
O=C1C=CC(O)(c2cc(=O)c3c(O)cc(O)cc3o2)C=C1,,17.8 µM (active)
COc1cc(/C=C/C(=O)c2ccc(O)cc2O)ccc1O,5.2%,
CN(C(=O)c1ccc(F)cc1C(F)(F)F)C1CCN(c2nnc(-c3ccnn3C)c3ccccc23)CC1,-27.1%,
CC(=O)O[C@@]12CO[C@@H]1C[C@H](OC1OCC(O)C(O)C1O)[C@@]1(C)C(=O)[C@H](O)C3=C(C)[C@@H](OC(=O)[C@H](O)[C@@H](NC(=O)c4ccccc4)c4ccccc4)C[C@@](O)([C@@H](OC(=O)c4ccccc4)C12)C3(C)C (stereo not given in full),8.54%,
O=c1ccn([C@@H]2O[C@H](COP(=O)(O)O)[C@@H](O)[C@H]2O)c(=O)[nH]1,-3.26%,
COc1ccnc2[nH]cc(C(=O)C(=O)N3CCN(C(=O)c4ccccc4)C[C@@H]3C)c12,-13.3%,
O=C(/C=C/c1ccc(O)c(O)c1)c1ccc(O[C@@H]2O[C@H](CO)[C@@H](O)[C@H](O)[C@H]2O)c(O)c1O,22%,
CC(=O)O[C@@]12CO[C@@H]1C[C@@H](O)[C@@]1(C)C(=O)[C@H](O)C3=C(C)[C@@H](OC(=O)[C@H](O)[C@@H](NC(=O)c4ccccc4)c4ccccc4)C[C@@](O)([C@@H](OC(=O)c4ccccc4)C12)C3(C)C (stereo not given in full),-25.4%,
CC(C)c1c(C(=O)Nc2ccccc2)c(-c2ccccc2)c(-c2ccc(F)cc2)n1CC[C@H](O)C[C@@H](O)CC(=O)O,-29.4%,
Cc1cnn(C)c1C(=O)Nc1cc(Nc2ccc3c(C=Cc4ccccn4)n[nH]c3c2)ccc1F,,21.7 µM (active)
COc1ccc(C2CC(=O)c3c(O)cc(O)cc3O2)cc1O (stereo not given),-10.5%,
C=C1C(=O)O[C@@H]2C[C@@H](C)[C@H]3C=CC(=O)[C@]3(O)C[C@@H]12,-25.8%,
C[C@H]1CCC[C@@H](O)CCC/C=C/c2cc(O)cc(O)c2C(=O)O1,-33.2%,
COC(=O)C1C2CC3c4[nH]c5cc(OC)ccc5c4CCN3CC2CC(O)C1OC (stereo not given),13%,
C=C1C(=O)[C@@]23[C@H](O)C[C@@H]4C(C)(C)CC[C@H](O)[C@]4(C)[C@@H]2C[C@H](O)[C@@H]1[C@H]3O,,8.91 µM (active)
CC(=O)O[C@H]1C(=O)[C@@]2(C)C([C@H](OC(=O)c3ccccc3)[C@]3(O)C[C@H](O)C(C)=C1C3(C)C)[C@]1(OC(C)=O)CO[C@@H]1C[C@H]2O (stereo not given in full),-19.8%,
COc1ccc(C2COc3cc(O)ccc3C2)c(OC)c1O (stereo not given),-32.3%,
CC(C)(O)CC[C@@H](O)[C@](C)(O)[C@H]1CC[C@@]2(O)C3=CC(=O)[C@@H]4C[C@@H](O)[C@@H](O)C[C@]4(C)[C@@H]3CC[C@]12C,1.21%,
